Laboratory results from PubChem BioAssay (NCATS).
Values joined by “and” are separate entries in the source; they are usually repeats but may differ in a detail not shown here. Equal values may be shown once. Results filed as inconclusive are left out. Active and inactive are the calls of the source. Unless noted, calls follow the shape of the dose curve; as a rule, active = well fitted curve in the direction sought with a large enough effect; inconclusive = small, poorly fitted or top-dose-only effect, or another doubt; inactive = no such curve, though single readings can be large; an effect the other way counts as inactive or inconclusive.

Tests used:
[1] = AP1 Signaling Pathway (AID 357; active = well fitted curve in either direction with a large enough effect, not every such curve was filed as active;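 also: ME-180 reporter cells stimulated with EGF at its EC50 level; % is scaled to controls: 0 for no effect and ±100 for the full control effect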)
Outline: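 Titration-series screen for positive or negative modulators of EC50 EGF-induced signaling in ME-180 cells carrying an AP-1-driven beta-lactamase reporter. After 5 hours at 37 degrees Celsius, CCF4 460nm/530nm emission ratio gave %Activity; AC50 values derived.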

[2] = target: Cytochrome P450 1A2 (Homo sapiens) (UniProt P05177); assay: p450-cyp1a2 (AID 410; calls by dose curve; also: potency is read from the fitted curve at half-maximal effect;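 as to activity change, negative = inhibition: -100% = full effect of reference inhibitor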)
Cytochrome P450 1A2 (Homo sapiens), sequence (P05177 whole entry, looked up): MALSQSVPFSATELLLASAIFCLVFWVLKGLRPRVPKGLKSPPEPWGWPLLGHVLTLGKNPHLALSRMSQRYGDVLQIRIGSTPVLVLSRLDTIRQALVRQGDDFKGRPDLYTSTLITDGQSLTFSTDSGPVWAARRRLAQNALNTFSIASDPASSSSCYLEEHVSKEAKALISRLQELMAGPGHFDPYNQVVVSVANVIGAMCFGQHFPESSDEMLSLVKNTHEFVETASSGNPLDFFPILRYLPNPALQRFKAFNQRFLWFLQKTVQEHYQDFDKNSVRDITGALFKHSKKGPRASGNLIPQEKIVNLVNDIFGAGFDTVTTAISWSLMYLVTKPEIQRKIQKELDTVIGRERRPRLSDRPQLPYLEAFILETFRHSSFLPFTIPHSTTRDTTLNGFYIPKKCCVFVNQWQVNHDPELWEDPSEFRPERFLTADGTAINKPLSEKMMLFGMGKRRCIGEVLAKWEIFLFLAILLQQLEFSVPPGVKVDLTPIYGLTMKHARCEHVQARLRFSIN
Outline: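 Luminescent demethylation readout: Luciferin-ME (100uM, equal to Km) turned over by 20nM CYP1A2 for 60 min at room temperature after NADPH regeneration addition, following 10 min compound preincubation. Normalization used 57 uM furafylline as full inhibition.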

[3] = Stat Signaling Pathway (AID 446; active = well fitted curve in either direction with a large enough effect, not every such curve was filed as active;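 also: ME-180 cervical cancer cells given 40 pM IL-6 alongside compound; SIE-controlled beta-lactamase reporter measured as 460/530 nm FRET emission ratio; % is scaled to controls: 0 for no effect and ±100 for the full control effect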)
Outline: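 Overnight-plated ME-180 cells bearing a STAT Inducible Element beta-lactamase reporter; 5 h co-exposure to compound and 40 pM IL-6; values normalized to 300 pM IL-6 and 125 nM JAK inhibitor controls.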

[4] = target: Glucocorticoid receptor (Homo sapiens) (UniProt P04150); assay: GR-GFP Redistribution (AID 450;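 active = compounds whose dose series gives a full or clear partial fitted curve of increased nuclear translocation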; also: potency is read from the fitted curve at half-maximal effect); conditions: U2OS GR-GFP nuclear translocation, laser cytometry, 2 h
Glucocorticoid receptor (Homo sapiens), sequence (P04150 whole entry, looked up, the tested form may be a part): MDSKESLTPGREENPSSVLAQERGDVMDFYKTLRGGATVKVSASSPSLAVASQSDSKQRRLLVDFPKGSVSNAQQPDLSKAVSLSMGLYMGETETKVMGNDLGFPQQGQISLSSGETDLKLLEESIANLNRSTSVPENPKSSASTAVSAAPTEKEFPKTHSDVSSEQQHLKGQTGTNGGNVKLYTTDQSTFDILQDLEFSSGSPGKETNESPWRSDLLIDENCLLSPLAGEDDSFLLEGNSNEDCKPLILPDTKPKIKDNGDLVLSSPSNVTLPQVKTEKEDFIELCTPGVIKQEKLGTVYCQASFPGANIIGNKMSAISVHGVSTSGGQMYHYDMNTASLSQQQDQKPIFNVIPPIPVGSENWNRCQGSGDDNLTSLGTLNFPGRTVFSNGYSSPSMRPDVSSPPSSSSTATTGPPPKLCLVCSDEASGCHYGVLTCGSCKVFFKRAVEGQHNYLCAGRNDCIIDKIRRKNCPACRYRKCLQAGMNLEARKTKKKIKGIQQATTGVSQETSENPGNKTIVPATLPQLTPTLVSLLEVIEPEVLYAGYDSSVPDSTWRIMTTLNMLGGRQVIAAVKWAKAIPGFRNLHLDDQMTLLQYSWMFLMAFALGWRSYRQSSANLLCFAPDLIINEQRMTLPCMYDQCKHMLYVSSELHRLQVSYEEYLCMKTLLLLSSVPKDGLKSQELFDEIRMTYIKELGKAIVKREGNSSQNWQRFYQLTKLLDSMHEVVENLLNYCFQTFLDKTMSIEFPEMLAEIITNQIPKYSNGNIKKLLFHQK

[5] = target: Mitogen-activated protein kinase 10 (Mus musculus) (UniProt Q61831); assay: JNK3 AlphaScreen Assay (AID 530; active = well fitted curve in either direction with a large enough effect, not every such curve was filed as active;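 also: kinase came from lysate of stimulated human HepG2 cells; signal reports phosphorylation of biotinylated GST-cJun 1-79 at Ser73 with 10 µM ATP; % is scaled to controls: 0 for no effect and ±100 for the full control effect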)
Outline: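 Activity was read by AlphaScreen after JNK3-containing HepG2 lysate (cytokine pre-activated) phosphorylated biotinylated GST-cJun with 10 uM ATP at room temperature. Phospho-Ser73 cJun antibody with Protein-A acceptor beads provided detection.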

[6] = target: 3',5'-cyclic-AMP phosphodiesterase 4B (Homo sapiens) (UniProt Q07343); assay: qHTS Assay for Inhibitors of PDE-IV (AID 607; active = well fitted activation curve with a large enough effect in the main read-out, with a control signal flat, not every such curve was filed as active; also: % of control where 0% means no effect)
3',5'-cyclic-AMP phosphodiesterase 4B (Homo sapiens), sequence (Q07343 whole entry, looked up): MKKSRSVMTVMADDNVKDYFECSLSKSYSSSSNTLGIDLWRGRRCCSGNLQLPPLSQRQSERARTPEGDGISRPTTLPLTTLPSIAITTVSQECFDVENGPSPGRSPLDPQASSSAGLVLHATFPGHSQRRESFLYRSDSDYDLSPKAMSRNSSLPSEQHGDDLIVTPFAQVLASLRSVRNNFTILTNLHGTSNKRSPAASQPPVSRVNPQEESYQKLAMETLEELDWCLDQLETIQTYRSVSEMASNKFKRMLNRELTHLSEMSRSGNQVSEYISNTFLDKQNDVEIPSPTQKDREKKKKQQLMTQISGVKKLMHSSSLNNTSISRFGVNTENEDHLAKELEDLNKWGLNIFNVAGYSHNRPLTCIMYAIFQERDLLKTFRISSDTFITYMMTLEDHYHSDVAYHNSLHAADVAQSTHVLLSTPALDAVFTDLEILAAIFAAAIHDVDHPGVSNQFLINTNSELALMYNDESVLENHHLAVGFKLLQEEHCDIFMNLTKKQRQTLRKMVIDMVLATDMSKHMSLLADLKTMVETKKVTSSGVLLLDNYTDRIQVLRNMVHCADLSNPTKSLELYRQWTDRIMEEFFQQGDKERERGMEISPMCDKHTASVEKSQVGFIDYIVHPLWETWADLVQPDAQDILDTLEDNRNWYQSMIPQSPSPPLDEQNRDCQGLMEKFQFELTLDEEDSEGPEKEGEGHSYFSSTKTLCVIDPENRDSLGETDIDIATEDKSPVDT
Outline: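 Live HEK293 cells with a modified cyclic nucleotide-gated (CNG) channel report intracellular cAMP via membrane-potential dye fluorescence (ex 535/em 590 nm). Endogenous PDE-IV was targeted. Compounds were tested at up to 22.9 uM final; RO 20-1724 100 uM served as control.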

[7] = target: Cytochrome P450 2D6 (Homo sapiens) (UniProt P10635); assay: qHTS Assay for Inhibitors and Substrates of Cytochrome P450 2D6 (AID 891); also: potency is read from the fitted curve at half-maximal effect; nearly all actives have a fitted effect of over 60% in size
Cytochrome P450 2D6 (Homo sapiens), sequence (P10635 whole entry, looked up): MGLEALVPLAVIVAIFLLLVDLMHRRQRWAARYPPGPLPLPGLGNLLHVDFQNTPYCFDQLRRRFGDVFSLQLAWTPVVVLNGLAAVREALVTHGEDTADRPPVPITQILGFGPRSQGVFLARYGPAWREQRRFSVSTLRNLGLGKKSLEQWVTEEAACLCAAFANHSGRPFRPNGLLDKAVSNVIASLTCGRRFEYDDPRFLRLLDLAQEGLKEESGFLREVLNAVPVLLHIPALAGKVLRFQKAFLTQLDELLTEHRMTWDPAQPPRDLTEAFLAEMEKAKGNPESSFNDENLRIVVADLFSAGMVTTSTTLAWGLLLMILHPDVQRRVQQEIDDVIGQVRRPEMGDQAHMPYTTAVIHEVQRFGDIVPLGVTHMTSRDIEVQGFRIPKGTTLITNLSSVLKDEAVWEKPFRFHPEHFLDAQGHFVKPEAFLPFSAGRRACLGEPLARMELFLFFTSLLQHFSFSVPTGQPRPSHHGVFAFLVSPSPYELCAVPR
Outline: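 Luminescent read-out of luciferin formed by 5 nM human CYP2D6 demethylating 30 uM Luciferin-ME EGE (Km level) over 60 min at room temperature after NADPH regeneration addition. Data normalized to full inhibition by 1.43 uM quinidine.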

[8] = qHTS Assay for Lipid Storage Modulators (AID 1519; calls by dose curve); conditions: Drosophila S3 cells, BODIPY lipid droplet/cell ratio, laser cytometry, cells loaded with oleic acid; for activity change, negative = inhibition: at 25.7 µM (top of the series)
Outline: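 Cells seeded at 5,000 per well were treated with compounds over a concentration series and loaded with oleic acid (400 uM, as added). Lipid droplet fluorescence (488 nm excitation, 500-530 nm channel) was read by laser-scanning cytometry and normalized to 20 uM Triacsin C.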

[9] = target: Ubiquitin carboxyl-terminal hydrolase 1 (Homo sapiens) (UniProt O94782); assay: Inhibitors of USP1/UAF1: Pilot qHTS (AID 504865); also: nearly all actives have a fitted effect of over 35% in size; also: potency is read from the fitted curve at half-maximal effect
Ubiquitin carboxyl-terminal hydrolase 1 (Homo sapiens), sequence (O94782 whole entry, looked up): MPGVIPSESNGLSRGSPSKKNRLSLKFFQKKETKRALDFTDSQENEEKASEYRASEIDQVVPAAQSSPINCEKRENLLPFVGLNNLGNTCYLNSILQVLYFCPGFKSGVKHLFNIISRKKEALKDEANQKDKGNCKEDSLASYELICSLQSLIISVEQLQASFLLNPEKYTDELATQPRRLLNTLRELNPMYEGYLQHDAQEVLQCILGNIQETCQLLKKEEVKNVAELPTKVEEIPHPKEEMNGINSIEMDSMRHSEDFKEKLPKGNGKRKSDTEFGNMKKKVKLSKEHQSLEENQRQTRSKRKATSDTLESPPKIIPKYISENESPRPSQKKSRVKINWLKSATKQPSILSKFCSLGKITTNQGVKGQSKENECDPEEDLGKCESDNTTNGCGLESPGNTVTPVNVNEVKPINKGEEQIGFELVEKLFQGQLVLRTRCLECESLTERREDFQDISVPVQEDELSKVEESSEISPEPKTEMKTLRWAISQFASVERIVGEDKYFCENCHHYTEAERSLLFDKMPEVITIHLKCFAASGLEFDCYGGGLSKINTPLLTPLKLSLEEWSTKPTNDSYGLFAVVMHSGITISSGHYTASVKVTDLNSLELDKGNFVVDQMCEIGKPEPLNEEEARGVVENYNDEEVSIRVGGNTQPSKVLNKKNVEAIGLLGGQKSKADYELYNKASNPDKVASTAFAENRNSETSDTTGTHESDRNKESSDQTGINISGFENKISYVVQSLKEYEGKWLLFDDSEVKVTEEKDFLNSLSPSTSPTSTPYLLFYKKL
Outline: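 Kinetic fluorescence assay: 1nM USP1/UAF1, 15 min compound preincubation, then 150nM Ub-Rho; 480/540 nm.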

[10] = target: Glucocorticoid receptor (Homo sapiens) (UniProt P04150); assay: GR-EFC Redistribution (AID 451; calls by dose curve; also: potency is read from the fitted curve at half-maximal effect); conditions: CHO-K1 GR-EFC translocation, beta-gal luminescence, 2 h
Outline: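 CHO-K1 cells expressing nuclear EA and GR-ED fragments of b-gal; compounds titrated up to 46 uM final, 2 h at 37 C. GR nuclear translocation read as complemented b-gal luminescence after 1 h RT detection.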

[11] = NFAT Signaling Pathway (AID 444; active = well fitted curve in either direction with a large enough effect, not every such curve was filed as active;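 also: carbachol stimulus at about its EC50 of 1 µM final; % is scaled to controls: 0 for no effect and ±100 for the full control effect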); conditions: Jurkat NFAT-bla M1, carbachol, beta-lactamase ratio, 5 h; at 17.2 µM (top of the series)
Outline: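 Jurkat cells with NFAT-driven β-lactamase reporter and co-expressed M1 receptor, stimulated with carbachol (final 1 uM, ~EC50), compound titration, 5 h at 37 °C. CCF4 loaded 1 h at RT; 460/530 nm ratio gave %activity and AC50.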

[12] = target: ATP-dependent 6-phosphofructokinase (Trypanosoma brucei brucei) (UniProt O15648); assay: qHTS Assay to Find Inhibitors of T. brucei phosphofructokinase: hit validation (AID 492961)
ATP-dependent 6-phosphofructokinase (Trypanosoma brucei brucei), sequence (O15648 whole entry, looked up): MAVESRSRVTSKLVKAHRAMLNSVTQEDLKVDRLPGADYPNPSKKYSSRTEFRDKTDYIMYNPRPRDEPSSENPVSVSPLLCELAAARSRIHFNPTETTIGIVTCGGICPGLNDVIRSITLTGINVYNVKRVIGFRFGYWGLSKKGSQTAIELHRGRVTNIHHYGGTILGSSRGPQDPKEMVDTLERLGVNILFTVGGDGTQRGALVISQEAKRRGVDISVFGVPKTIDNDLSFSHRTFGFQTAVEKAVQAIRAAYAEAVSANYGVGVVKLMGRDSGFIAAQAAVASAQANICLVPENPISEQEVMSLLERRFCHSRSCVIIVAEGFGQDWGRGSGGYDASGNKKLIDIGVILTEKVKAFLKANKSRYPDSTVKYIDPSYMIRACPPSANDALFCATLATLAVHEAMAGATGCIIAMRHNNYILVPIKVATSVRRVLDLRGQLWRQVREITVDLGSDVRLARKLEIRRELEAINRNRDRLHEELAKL
Outline: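 Inhibition of parasite PFK is measured as reduced ADP formation, quantified via luciferase after ATP depletion. Assay used 0.1 mM ATP, 0.5 mM F6P, 1.25 nM enzyme, 45 min incubation.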

[13] = qHTS profiling for inhibitors of Plasmodium falciparum proliferation (AID 504749); also: nearly all actives have a fitted effect of over 60% in size; also: potency is read from the fitted curve at half-maximal effect;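 as to activity, negative = inhibition: 0% = DMSO vehicle and full inhibition = artemisinin control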; conditions: P. falciparum in erythrocytes, SYBR Green DNA, 72 h
Outline: (§1)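 Each compound contacts P. falciparum-infected red blood cells for 72 h at 37 C; lysis buffer (Tris, EDTA, saponin, Triton X, SYBR Green I) is added and fluorescence measured next morning; values normalized to controls.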

[14] = system: CP203; assay: as above; conditions: P. falciparum in erythrocytes, SYBR Green DNA, 72 h; series mostly up to 28.7 µM
Outline: as §1

[15] = system: CP215; assay: as above; conditions: P. falciparum in erythrocytes, SYBR Green DNA, 72 h; series mostly up to 28.7 µM
Outline: as §1

[16] = system: CP262; assay: as above; conditions: P. falciparum in erythrocytes, SYBR Green DNA, 72 h; series mostly up to 28.7 µM
Outline: as §1

[17] = system: CP268; assay: as above; conditions: P. falciparum in erythrocytes, SYBR Green DNA, 72 h; series mostly up to 28.7 µM
Outline: as §1

[18] = system: CP297; assay: as above; conditions: P. falciparum in erythrocytes, SYBR Green DNA, 72 h; series mostly up to 28.7 µM
Outline: as §1

[19] = target: Cytochrome P450 3A4 (Homo sapiens) (UniProt P08684); assay: qHTS Assay for Activators of Cytochrome P450 3A4 (AID 885); also: nearly all actives have a fitted effect of over 65% in size
Cytochrome P450 3A4 (Homo sapiens), sequence (P08684 whole entry, looked up): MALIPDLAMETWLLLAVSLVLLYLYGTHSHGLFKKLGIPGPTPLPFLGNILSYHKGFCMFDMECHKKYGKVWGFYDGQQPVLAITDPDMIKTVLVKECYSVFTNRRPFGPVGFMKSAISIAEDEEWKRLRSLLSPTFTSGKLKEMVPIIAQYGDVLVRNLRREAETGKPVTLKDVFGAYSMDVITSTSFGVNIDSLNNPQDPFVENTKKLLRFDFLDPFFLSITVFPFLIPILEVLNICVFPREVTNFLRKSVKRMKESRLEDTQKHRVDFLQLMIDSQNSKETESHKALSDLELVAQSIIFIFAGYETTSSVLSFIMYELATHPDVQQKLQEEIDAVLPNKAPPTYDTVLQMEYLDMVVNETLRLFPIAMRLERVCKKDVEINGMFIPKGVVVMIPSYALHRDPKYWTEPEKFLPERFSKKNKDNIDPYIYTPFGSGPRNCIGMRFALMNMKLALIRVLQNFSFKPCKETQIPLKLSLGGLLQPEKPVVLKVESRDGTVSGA
Outline: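 Using 20nM recombinant human CYP3A4 in potassium phosphate (200mM), substrate Luciferin-PPXE at 25uM, luminescent luciferin detection followed a 60-min RT NADPH reaction; data scaled to 57 uM ketoconazole.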

[20] = measured here: cell count channel max response
[21] = measured here: lipid channel max response
[22] = at 12.8 µM (top of the series), parasite line A
[23] = at 12.8 µM (top of the series), parasite line B
[24] = at 28.7 µM (top of the series), parasite line A
[25] = at 28.7 µM (top of the series), parasite line B

CN1[C@@H](C[C@@H](O)c2ccccc2)CCC[C@@H]1C[C@H](O)c1ccccc1
inactive: outcome [1] | outcome [3] | Potency [4] > 20.6 µM | outcome [5] | Potency [6] | activity change, negative = inhibition [8] -1.73% | Potency [9]
active: Potency [2] 5.01 µM | Potency [7] 0.631 µM
0.966%: max response [8, 21]
3.31%: max response [8, 20]

COc1cc(C(=O)OC2C[C@H]3CC[C@@H](C2)N3C)ccc1O (some centres undefined)
-32.4%: max response [8, 20]
inactive: outcome [1] | Potency [2] | outcome [3] | Potency [4] > 20.6 µM | Potency [10] > 20.6 µM | outcome [5] | Potency [6] | activity change, negative = inhibition [8] 2.65%
-27.3%: max response [8, 21]

C(#CCN1CCCC1)CN1CCCC1
inactive: outcome [1] | Potency [2] | outcome [3] | Potency [4] > 20.6 µM | Potency [10] > 20.6 µM | outcome [5] | Potency [6] | activity change, negative = inhibition [8] 0.99% | Potency [9]
10.3%: max response [8, 21]
10.9%: max response [8, 20]

CN(C)[C@@H]1C(=O)C(C(N)=O)=C(O)[C@]2(O)C(=O)C3=C(O)c4c(O)ccc(Cl)c4[C@](C)(O)[C@H]3C[C@@H]12
-2.07%: max response [8, 20]
inactive: outcome [1] | activity change, negative = inhibition [11] -5.59% | outcome [3] | Potency [4] > 20.6 µM | Potency [10] > 20.6 µM | outcome [5] | Potency [6] | activity change, negative = inhibition [8] 0.321% | Potency [12] | activity, negative = inhibition [13, 22] -8.57% | activity, negative = inhibition [13, 23] -7.26% | Potency [14] | Potency [15] | Potency [16] | Potency [17] | Potency [18]
-2.35%: max response [8, 21]

C[C@H](NC(C)(C)C)C(=O)c1cccc(Cl)c1
-2.37%: max response [8, 21]
-0.478%: max response [8, 20]
inactive: outcome [1] | Potency [2] | outcome [3] | Potency [4] > 46 µM and > 20.6 µM | outcome [5] | Potency [6] | activity change, negative = inhibition [8] -1.98% | Potency [12] | Potency [9] | activity, negative = inhibition [13, 24] 3.13% | activity, negative = inhibition [13, 25] 0.713% | Potency [14] | Potency [15] | Potency [16] | Potency [17] | Potency [18]

COc1ccc2c(c1OC)CN1CCc3cc4c(cc3[C@H]1C2)OCO4
inactive: outcome [1] | activity change, negative = inhibition [11] -25.2% | outcome [3] | Potency [4] > 20.6 µM | Potency [10] > 20.6 µM | outcome [5] | Potency [6] | activity change, negative = inhibition [8] -2.73% | Potency [12] | Potency [9]
active: Potency [7] 0.0631 µM | Potency ([13]; parasite line A) 2 µM | Potency [15] 2.03 µM | Potency [16] 1.61 µM | Potency [18] 1.81 µM
-16.8%: max response [8, 20]
-19%: max response [8, 21]

C[C@@]12CC[C@H]3[C@@H](CC[C@@H]4C[C@H]5S[C@H]5C[C@]43C)[C@H]1CC[C@H]2O
inactive: outcome [1] | activity change, negative = inhibition [11] -8.3% | outcome [3] | Potency [4] > 20.6 µM | Potency [10] > 20.6 µM | outcome [5] | Potency [6] | Potency [19] | activity change, negative = inhibition [8] -4.67% | Potency [12] | Potency [9] | activity, negative = inhibition [13, 22] 2.41% | activity, negative = inhibition [13, 23] 1.96% | Potency [14] | Potency [15] | Potency [16] | Potency [17] | Potency [18]
-23.9%: max response [8, 21]
-19.3%: max response [8, 20]

CC[C@H](CO)NC(=O)[C@H]1C=C2c3cccc4[nH]cc(c34)C[C@@H]2N(C)C1
3.2%: max response [8, 20]
inactive: outcome [1] | activity change, negative = inhibition [11] -13.5% | outcome [3] | Potency [4] > 20.6 µM | Potency [10] > 20.6 µM | outcome [5] | Potency [6] | activity change, negative = inhibition [8] 0.62%
2.54%: max response [8, 21]
active: Potency [9] 17.8 µM

N[C@H]1C[C@H]1c1ccccc1
5.35%: max response [8, 20]
inactive: outcome [1] | activity change, negative = inhibition [11] -3.83% | outcome [3] | outcome [5] | Potency [6] | activity change, negative = inhibition [8] -0.294% | Potency [12] | Potency [9] | activity, negative = inhibition [13, 24] 10.1% | activity, negative = inhibition [13, 25] 3.27% | Potency [14] | Potency [15] | Potency [16] | Potency [17] | Potency [18]
3.84%: max response [8, 21]

C[C@@H]1NCCc2cc(O)c(O)cc21
-9.01%: max response [8, 20]
-11.5%: max response [8, 21]
inactive: outcome [1] | activity change, negative = inhibition [11] -2.85% | outcome [3] | Potency [4] > 20.6 µM | Potency [10] > 20.6 µM | outcome [5] | Potency [6] | activity change, negative = inhibition [8] -2.45% | Potency [9]

C[C@@]12CCC(=O)C=C1C=C[C@H]1[C@H]3CC[C@](O)(CCC(=O)O)[C@]3(C)CC[C@@H]12
-8.17%: max response [8, 21]
inactive: outcome [1] | activity change, negative = inhibition [11] -1.71% | outcome [3] | Potency [4] > 20.6 µM | Potency [10] > 20.6 µM | outcome [5] | Potency [6] | activity change, negative = inhibition [8] -0.688% | Potency [12] | Potency [9] | activity, negative = inhibition [13, 22] 9.22% | activity, negative = inhibition [13, 23] 6.42% | Potency [14] | Potency [15] | Potency [16] | Potency [17] | Potency [18]
-7.2%: max response [8, 20]

C[C@H]1C(=O)O[C@@H]2CCN3CC=C(COC(=O)[C@@](C)(O)[C@@]1(C)O)[C@H]23
inactive: outcome [1] | Potency [2] | outcome [3] | Potency [4] > 20.6 µM | Potency [10] > 20.6 µM | outcome [5] | Potency [6] | activity change, negative = inhibition [8] -2.11% | Potency [9]
4.14%: max response [8, 20]
3.19%: max response [8, 21]
